This is an account of results in PubChem BioAssay (NCATS).

Records with an inconclusive call do not appear. Unmarked numbers belong to inactive results. The list shows a part of the results. Activity calls are given as the source filed them. Unless noted, the call rests on the fitted dose curve; in most records, active means well fitted curve in the direction sought with a large enough effect; inconclusive means small, poorly fitted or top-dose-only effect, or another doubt; inactive means no such curve, though single readings can be large; an effect the other way counts as inactive or inconclusive.

Assay [1] in a line: qHTS for Inhibitors of Plasmodium falciparum (DD2) proliferation (AID 504314). Further: potency means the concentration at half of the fitted maximal effect.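 On activity, negative = inhibition: parasite DNA measured by SYBR Green fluorescence after red cell lysis; plate controls were DMSO vehicle for no effect and artemisinin wells for full effect.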 In short, it runs like this: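 Infected RBCs, 0.3% parasitemia, 2.5% Hct; compound 72 h, 37C/5% CO2; lyse + SYBR Green I, RT overnight, dark; read ex485/em535; normalize to DMSO and artemisinin 0.29 uM.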
Assay [2] can be described thus: qHTS for Inhibitors of Plasmodium falciparum (GB4) proliferation (AID 504315). Further: nearly all actives have a fitted effect of over 50% in size. Further: potency means the concentration at half of the fitted maximal effect. In short, it runs like this:
(§1)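 Erythrocytes infected with P. falciparum line (0.3% parasitemia, 2.5% hematocrit final) incubated with compounds 72 h at 37 °C, 5% CO2; SYBR Green lysis buffer added, fluorescence read next day. Normalized to 0.29 uM artemisinin and DMSO.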

Assay [3] can be described thus: qHTS for Inhibitors of Plasmodium falciparum (7G8) proliferation (AID 504316). Further: nearly all actives have a fitted effect of over 65% in size. Further: potency means the concentration at half of the fitted maximal effect. In short, it runs like this: as §1
On the technique in general: In qHTS, concentration-response curves come from the screen itself.

Assay [4] deals with Atrial natriuretic peptide receptor 1 (Homo sapiens) (UniProt P16066). Nature of the assay: Natriuretic polypeptide receptor (hNpr1) antagonism - Pilot CMLD screen (AID 1347052; calls by dose curve;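 further: HEK293 cells with hNpr1 stimulated by hNppA peptide at 0.1 nM; cGMP level read as GloSensor luciferase luminescence after agonist stimulation; series mostly up to about 9.2 µM; on the % scale 0 is the no-effect control and ±100 the full control effect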).
Sequence of Atrial natriuretic peptide receptor 1 (Homo sapiens) (P16066 whole entry, looked up): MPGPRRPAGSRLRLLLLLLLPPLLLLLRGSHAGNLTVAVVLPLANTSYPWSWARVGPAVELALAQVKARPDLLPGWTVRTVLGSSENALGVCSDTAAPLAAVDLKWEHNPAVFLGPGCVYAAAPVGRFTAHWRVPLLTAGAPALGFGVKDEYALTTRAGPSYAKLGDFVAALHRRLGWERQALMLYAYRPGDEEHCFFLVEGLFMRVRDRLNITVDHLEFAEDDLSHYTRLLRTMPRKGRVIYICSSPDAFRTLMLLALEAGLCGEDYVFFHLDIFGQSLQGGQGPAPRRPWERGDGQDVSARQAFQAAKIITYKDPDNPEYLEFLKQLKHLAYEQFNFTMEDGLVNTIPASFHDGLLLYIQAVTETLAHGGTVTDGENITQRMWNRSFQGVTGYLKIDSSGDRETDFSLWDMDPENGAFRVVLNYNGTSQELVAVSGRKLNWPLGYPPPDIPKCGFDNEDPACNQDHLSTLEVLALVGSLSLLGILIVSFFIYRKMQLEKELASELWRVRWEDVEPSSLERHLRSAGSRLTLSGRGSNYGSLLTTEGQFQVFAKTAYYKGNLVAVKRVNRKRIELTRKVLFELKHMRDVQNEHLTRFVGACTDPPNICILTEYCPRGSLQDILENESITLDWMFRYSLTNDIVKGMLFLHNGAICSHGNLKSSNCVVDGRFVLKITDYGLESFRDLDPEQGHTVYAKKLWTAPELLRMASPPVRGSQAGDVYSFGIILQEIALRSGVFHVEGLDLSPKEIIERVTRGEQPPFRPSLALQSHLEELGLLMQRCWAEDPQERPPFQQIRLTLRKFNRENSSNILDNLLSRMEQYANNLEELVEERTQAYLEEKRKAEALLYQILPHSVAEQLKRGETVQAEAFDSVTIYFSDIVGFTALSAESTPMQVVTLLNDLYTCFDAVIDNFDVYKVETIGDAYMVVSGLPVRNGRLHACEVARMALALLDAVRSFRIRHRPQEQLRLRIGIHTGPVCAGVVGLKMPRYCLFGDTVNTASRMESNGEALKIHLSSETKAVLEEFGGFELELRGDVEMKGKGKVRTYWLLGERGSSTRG
A short description of assay [5]: qHTS for Inhibitors of Plasmodium falciparum (HB3) proliferation (AID 504318). Further: nearly all actives have a fitted effect of over 60% in size. Further: potency means the concentration at half of the fitted maximal effect. In short, it runs like this: as §1
Assay [6] is described as follows: qHTS for Inhibitors of Plasmodium falciparum (CP250) proliferation (AID 504320).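 Further: plate controls were DMSO vehicle for no effect and 0.29 µM artemisinin control for full effect.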 In short, it runs like this:
as §1

Assay [7] concerns the target Rap guanine nucleotide exchange factor 3 (Homo sapiens) (UniProt O95398). Put plainly: Confirmatory qHTS for antagonist of cAMP-regulated guanine nucleotide exchange factor 3 (EPAC1) (AID 1645880).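 Further: plate controls were DMSO only for no effect and full effect of the ATA control for full effect; nearly all actives have a fitted effect of over 55% in size.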 In short, it runs like this:
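Nucleotide exchange uses 100 nM EPAC1, 250 nM RAP1B-BODIPY-GDP and 50 uM GDP, with compounds in a concentration-titration series. After 5 min at room temperature, fluorescence (480 nm ex/540 nm em) is read every 5 min for 30 min. Data are normalized to control ATA and DMSO.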

The target is the same in assay [8]. Put plainly: Confirmatory qHTS for agonist of cAMP-regulated guanine nucleotide exchange factor 3 (EPAC1) (AID 1645881).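 Further: EPAC1 catalysed release of BODIPY-GDP from Rap1B seen as fluorescence loss; 100% = effect of cAMP agonist control; nearly all actives have a fitted effect of over 75% in size.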
The target of assay [9] is Rap guanine nucleotide exchange factor 4 (Homo sapiens) (UniProt Q8WZA2). Nature of the assay: Confirmatory qHTS for agonist of cAMP-regulated guanine nucleotide exchange factor 4 (EPAC2) (AID 1645884).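 Further: nucleotide exchange releases bodipy-GDP from Rap1 and this lowers its fluorescence; on the % scale 0 is the no-effect control and ±100 the full control effect; nearly all actives have a fitted effect of over 65% in size.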
Sequence of Rap guanine nucleotide exchange factor 4 (Homo sapiens) (Q8WZA2 whole entry, looked up): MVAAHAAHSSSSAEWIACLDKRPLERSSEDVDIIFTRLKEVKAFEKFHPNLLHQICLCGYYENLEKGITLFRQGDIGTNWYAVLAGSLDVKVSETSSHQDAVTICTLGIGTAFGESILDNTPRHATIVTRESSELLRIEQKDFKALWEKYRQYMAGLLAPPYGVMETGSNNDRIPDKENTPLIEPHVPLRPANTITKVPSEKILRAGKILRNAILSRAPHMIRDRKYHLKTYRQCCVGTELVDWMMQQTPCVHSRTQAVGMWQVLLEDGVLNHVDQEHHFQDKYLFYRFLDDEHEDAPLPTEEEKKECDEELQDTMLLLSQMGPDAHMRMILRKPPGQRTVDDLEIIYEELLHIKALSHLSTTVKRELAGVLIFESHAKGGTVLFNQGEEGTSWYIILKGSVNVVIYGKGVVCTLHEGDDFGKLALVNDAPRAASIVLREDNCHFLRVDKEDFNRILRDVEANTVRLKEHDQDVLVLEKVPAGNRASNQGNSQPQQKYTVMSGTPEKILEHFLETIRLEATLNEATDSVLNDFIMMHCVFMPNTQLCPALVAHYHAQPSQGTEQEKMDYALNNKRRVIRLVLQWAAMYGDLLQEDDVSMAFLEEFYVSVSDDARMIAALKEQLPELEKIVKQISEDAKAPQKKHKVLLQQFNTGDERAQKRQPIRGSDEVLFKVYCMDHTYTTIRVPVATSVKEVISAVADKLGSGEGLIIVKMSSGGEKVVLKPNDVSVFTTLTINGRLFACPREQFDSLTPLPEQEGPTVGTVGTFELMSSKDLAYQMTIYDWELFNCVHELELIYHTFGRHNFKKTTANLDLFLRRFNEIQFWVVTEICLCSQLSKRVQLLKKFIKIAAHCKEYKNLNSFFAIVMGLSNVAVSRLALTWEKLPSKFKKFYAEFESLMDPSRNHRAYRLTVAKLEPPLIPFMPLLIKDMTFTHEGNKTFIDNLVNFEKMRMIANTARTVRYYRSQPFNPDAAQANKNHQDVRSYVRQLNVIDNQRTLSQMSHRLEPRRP
Assay [10] has the same target. Put plainly: Confirmatory qHTS for antagonist of cAMP-regulated guanine nucleotide exchange factor 4 (EPAC2) (AID 1645885). Further: on the % scale 0 is the no-effect control and ±100 the full control effect; nearly all actives have a fitted effect of over 25% in size.
The target of assay [11] is Rap guanine nucleotide exchange factor 3 (Homo sapiens) (UniProt O95398). Nature of the assay: Counterscreen qHTS for antagonist of cAMP-regulated guanine nucleotide exchange factor 3 (EPAC1) (AID 1645888).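 Further: fluorescence loss as bound BODIPY-GDP is released from Rap1B; % of control where 0% means no effect.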 In short, it runs like this: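 Rap1B-BODIPY-GDP 250 nM + GDP 50 uM; cpds 7-pt, final 9.74 nM–152 uM (activator mode) or from 7.32 nM upwards (inhibitor mode); RT; FI 480/540 nm at 5 and 30 min, then ± cAMP, reread.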
Sequence of Rap guanine nucleotide exchange factor 3 (Homo sapiens) (O95398 whole entry, looked up): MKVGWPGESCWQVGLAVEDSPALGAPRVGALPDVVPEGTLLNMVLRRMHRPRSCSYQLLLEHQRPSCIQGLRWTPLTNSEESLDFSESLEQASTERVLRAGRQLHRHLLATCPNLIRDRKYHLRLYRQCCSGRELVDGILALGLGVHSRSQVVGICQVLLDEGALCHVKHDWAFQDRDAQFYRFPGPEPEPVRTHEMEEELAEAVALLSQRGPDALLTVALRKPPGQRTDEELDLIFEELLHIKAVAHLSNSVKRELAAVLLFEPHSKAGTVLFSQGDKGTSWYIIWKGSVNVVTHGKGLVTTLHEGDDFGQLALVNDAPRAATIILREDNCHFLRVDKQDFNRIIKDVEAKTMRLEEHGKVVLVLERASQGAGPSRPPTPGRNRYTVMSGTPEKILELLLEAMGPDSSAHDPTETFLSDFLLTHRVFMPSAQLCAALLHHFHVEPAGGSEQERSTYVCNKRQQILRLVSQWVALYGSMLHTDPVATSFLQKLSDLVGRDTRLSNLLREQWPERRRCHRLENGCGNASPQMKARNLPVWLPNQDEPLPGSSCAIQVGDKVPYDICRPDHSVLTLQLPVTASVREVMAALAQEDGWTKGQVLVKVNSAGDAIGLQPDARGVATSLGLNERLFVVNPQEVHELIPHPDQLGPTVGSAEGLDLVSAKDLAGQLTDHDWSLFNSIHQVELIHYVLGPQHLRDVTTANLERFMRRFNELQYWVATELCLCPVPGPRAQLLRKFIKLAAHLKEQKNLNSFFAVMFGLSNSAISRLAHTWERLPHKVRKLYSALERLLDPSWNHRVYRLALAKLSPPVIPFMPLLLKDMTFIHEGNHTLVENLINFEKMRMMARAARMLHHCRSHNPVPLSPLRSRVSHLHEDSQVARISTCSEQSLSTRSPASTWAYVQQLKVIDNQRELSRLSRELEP

Assay [12] concerns the target Tyrosyl-DNA phosphodiesterase 1 (Homo sapiens) (UniProt Q9NUW8). Put plainly: Confirmation Assay for Inhibitors of Tyrosyl-DNA Phosphodiesterase (TDP1) (AID 489007). Further: potency means the concentration at half of the fitted maximal effect; nearly all actives have a fitted effect of over 40% in size. The settings on record: recombinant human TDP1 enzymatic activity, dose-response. In short, it runs like this: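 Tdp1 1 nM + cpd, 15 min RT; add biotin/phosphotyrosine-FITC oligo 15 nM, 5 min RT; add AS donor/acceptor beads 10 ug/ml, 10 min RT; read AlphaScreen. No-enzyme wells = max signal.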

Assay [13] concerns the target Vitamin D3 receptor (Homo sapiens) (UniProt P11473). Put plainly: qHTS for Inhibitors of the vitamin D receptor (VDR): Hit Validation in Primary Screen (AID 602199). Further: potency means the concentration at half of the fitted maximal effect. The settings on record: VDR-coactivator inhibition assay, qHTS confirmation. In short, it runs like this:
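With 800 nM VDR and 5 uM LG19078 agonist present, compounds were incubated 2 h at ambient temperature with Alexa 647-labelled SRC2-3. Displacement was read as polarization at 620/688 nm.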

Sequence of Tyrosyl-DNA phosphodiesterase 1 (Homo sapiens) (Q9NUW8 whole entry, looked up): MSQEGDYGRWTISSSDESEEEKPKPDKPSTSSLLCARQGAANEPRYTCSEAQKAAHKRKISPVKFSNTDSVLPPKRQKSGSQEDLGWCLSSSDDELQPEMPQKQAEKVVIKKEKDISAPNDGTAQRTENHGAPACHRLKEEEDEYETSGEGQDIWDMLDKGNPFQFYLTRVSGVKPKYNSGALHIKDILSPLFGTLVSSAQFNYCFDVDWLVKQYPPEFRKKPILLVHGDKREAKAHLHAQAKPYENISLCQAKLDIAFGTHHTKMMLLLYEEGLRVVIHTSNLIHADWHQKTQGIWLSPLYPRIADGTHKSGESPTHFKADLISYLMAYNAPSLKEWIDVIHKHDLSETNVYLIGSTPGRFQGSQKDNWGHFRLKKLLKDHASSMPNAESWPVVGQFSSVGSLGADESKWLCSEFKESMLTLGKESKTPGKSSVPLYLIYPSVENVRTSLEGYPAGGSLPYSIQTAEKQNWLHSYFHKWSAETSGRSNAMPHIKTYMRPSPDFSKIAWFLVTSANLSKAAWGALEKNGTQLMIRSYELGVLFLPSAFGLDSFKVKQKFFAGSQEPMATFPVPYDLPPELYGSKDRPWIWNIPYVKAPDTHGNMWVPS
Sequence of Vitamin D3 receptor (Homo sapiens) (P11473 whole entry, looked up): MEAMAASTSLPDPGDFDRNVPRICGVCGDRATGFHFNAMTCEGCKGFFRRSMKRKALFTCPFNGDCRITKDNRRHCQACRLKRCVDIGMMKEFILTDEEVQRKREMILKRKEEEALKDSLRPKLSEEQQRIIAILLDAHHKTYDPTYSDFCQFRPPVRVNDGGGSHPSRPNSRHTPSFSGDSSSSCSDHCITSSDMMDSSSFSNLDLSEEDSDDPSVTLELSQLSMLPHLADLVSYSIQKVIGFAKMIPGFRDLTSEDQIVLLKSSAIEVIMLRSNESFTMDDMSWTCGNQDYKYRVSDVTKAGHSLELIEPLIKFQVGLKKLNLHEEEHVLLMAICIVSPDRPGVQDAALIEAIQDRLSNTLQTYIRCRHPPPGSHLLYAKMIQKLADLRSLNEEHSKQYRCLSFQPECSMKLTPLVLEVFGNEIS

Take `CCCCC1=CC2=C(c3ccco3)C(=O)C(C)(OC(=O)c3ccc(OC)cc3)C(=O)C2=CN1CCc1ccccn1` (stereo unspecified): the Potency result in [1], in assay [2], in [3] and in assay [4] was “inactive” each time.
Turning to `COC(=O)CCC(=O)OC1(C)C(=O)C=C2C=C(C3CC3)N(CCCOC(C)C)C=C2C1=O` (stereo unspecified), the activity, negative = inhibition in assay [1] was -1.07% [at 1.12 µM]. Moreover, the Potency entry in assay [5], in [6], in assay [4], in assay [7] and in [10] was “inactive” throughout. The compound was called inactive in [8], in assay [9] and in [11].
`CCOC(=O)C1=NO[C@@]2(C=C(Br)C(=O)[C@H]3O[C@H]32)C1`: the Potency in assay [12] was 11.2 µM (active); in assay [13], 12.6 µM (active). Further, the Potency result in assay [6] and in [4] was “inactive” in each case.
`COC1=C[C@H](C(=O)NC2CCN(Cc3ccccc3)CC2)[C@@]2(C)Cc3ccccc3[C@@H]2CC1=O`: the Potency result in assay [1], in assay [2] and in [4] was “inactive” throughout.
In the case of `Cc1ccccc1Nc1oc(-c2ccccc2)nc1-c1cccs1`, the Potency entry in [4] is “inactive”.
Consider `c1ccc(-c2nc(-c3cccs3)c(NC3CCCCC3)o2)cc1`, for which, in assay [4], the Potency entry is “inactive”.
Same read-out and setting: then `CC=C(C)[C@H](O)C[Si](C)(C)c1ccccc1`, with “inactive”.
Consider `CCCNC(=O)CC1OC(C2CCCCC2)Cc2ccccc21` (stereo unspecified), for which the Potency entry in assay [1], in [2], in assay [3] and in assay [4] was “inactive” in each case.
Take `CC[C@@]12C=C(C=Cc3ccccc3)[C@](CC)(C1)[C@H](c1ccccc1)CC2=O`: the Potency entry in [4] is “inactive”.
Consider `CCCC[C@]12Cc3ccccc3[C@H](O1)c1c(cc(-c3ccccc3)oc1=O)O2`, for which the Potency in assay [1] was 1.69 µM (active); in assay [2], 1.69 µM (active); in assay [3], 1.9 µM (active). Besides, the Potency entry in assay [4] was “inactive”.
Take `COc1ccc(-c2nc(-c3ccccc3)c(NC(C)C)o2)cc1`: the Potency is 1.69 µM (active) in assay [1], 1.51 µM (active) in assay [2] and 1.51 µM (active) in assay [3]. Also, in assay [4], the Potency result is “inactive”.
On to `C[C@H]1C[C@@H](C)O[C@@]2(C1)C(=O)N(Cc1ccccc1C(F)(F)F)c1ccccc12`, for which the Potency entry in assay [4] was “inactive”.
In the case of `COc1cc2c(cc1OC)[C@@H]1O[C@](CCCCN3C(=O)c4ccccc4C3=O)(C2)Oc2c1c(=O)oc1ccccc21`, the results for the Potency in assay [1] and in assay [2] were 1.5 µM (active) and 1.69 µM (active), respectively. Moreover, the Potency result in [4] is “inactive”.
Turning to `C=CCC12C=C(OC)C(=O)C(C1=O)C(c1ccc(OC)cc1)C2C` (stereo unspecified), in [4], the Potency entry is “inactive”.
For `C=CCOC(=O)N[C@H](c1cccc(C(F)(F)F)c1)C(C(C)=O)C(C)=O`, the Potency result in assay [1], in assay [2], in [3] and in [4] was “inactive” throughout.
In the case of `COc1cccc([C@@H]2Oc3ccc(OC)cc3C(=O)[C@@H]2OC(=O)N[C@H]2CCCc3ccccc32)c1`, the Potency entry in [1] and in [4] was “inactive” each time.
Regarding `CC(C)=CCCC(C)=CCN1C(=O)[C@@]2(CC(C)=CC[C@@H](C)O2)c2c(Br)cccc21`, the Potency result in [4] was “inactive”.
For the compound `CCCC[C@@H]1CN2[C@@H](CC[C@H](C)[C@@H]2c2ccc(Br)cc2)C(=O)O1`, the Potency entry in assay [1], in assay [2], in [3], in assay [5] and in [4] was “inactive” throughout.
In the case of `CCN1C(=NCc2ccc(OC)cc2)NC(c2cccc(C(F)(F)F)c2)C(C(=O)OC)=C1C` (stereo unspecified), the Potency result in assay [1], in assay [2], in assay [3], in [5], in assay [6] and in [4] was “inactive” in each case.
For `COc1ccc2c(c1)C(NC(=O)C(F)(F)F)CC21CCCCC1` (stereo unspecified), the Potency entry in assay [1], in assay [2], in assay [3], in assay [5], in assay [6] and in assay [4] was “inactive” each time.
Regarding `C=CCOC(=O)C1=C(C)N(CC)C(=O)NC1c1ccccc1` (stereo unspecified), the Potency entry in assay [1], in assay [2], in [3], in [5], in assay [6] and in assay [4] was “inactive” throughout.
For `COc1ccc(C=CC2=C[C@]3(C)C[C@]2(C)[C@H](c2ccc(OC)cc2)CC3=O)cc1`, the Potency was 1.5 µM (active) in [1], 1.69 µM (active) in [2], 1.51 µM (active) in assay [3] and 1.51 µM (active) in assay [5]. In addition, in [4], the Potency entry is “inactive”.
